± gives the standard deviation.

Here are results for 24 sequences from the supplement of paper PMC10338343.

This experiment has as its system EfPiwi piRISC loaded with piRNA #1 (26 nt). Put plainly: pre-steady-state target cleavage rate (min^-1); auxiliary factor: 500 nM Ephydatia muelleri Gtsf1; guide: piRNA #1 5'p-UGAGGUAGUAGGUUGUAUAGUAUCCA; MIWI and MILI are mouse PIWI proteins and EfPiwi is from a freshwater sponge; tags in brackets are library labels; higher = faster piRNA-guided slicing of the target. The essentials: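 Cleave-'n-Seq: 1 nM active affinity-purified piRISC with one synthetic guide and 0.1 nM transcribed, DNA-blocked target RNA library were mixed, with or without 500 nM GTSF1 partner protein, in HEPES–potassium acetate buffer at 33 °C for 0–8 or 0–960 min. Uncleaved targets were sequenced and normalised to depth and to weakly complementary targets, three trials were pooled, and k3 was capped at 0.0001 min^-1. The pre-steady-state cleavage rate was fitted […].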
Consider GGAGACCAUACUAUAGAACCUACUACGUCA, for which the “pre-steady-state target cleavage rate” value was determined as 0.00374 ± 0.0034. To GGAGACGAUAAUAUACAACCUACUACCUCA belongs 0.072 ± 0.025. To GGAGACGAUACUAUAGAACCAACUACCUCA belongs 0.00377 ± 0.002; to GGAGACCAUUGAAUACAACCUACUACCUCA, 0.00581 ± 0.0033.

In the case of GGAGACGAUAACUAUACAACCUACUACCUCA, the “pre-steady-state target cleavage rate” value was determined as 0.0617 ± 0.023. Under GGAGAGGAUACUAUAGCAACCUACUACCUCA stands 0.0429 ± 0.019; under GGAGAGGAUACUAUACAACCUACUACCGCA, 0.00593 ± 0.0021. To GGAGACCUUACUCUACAACCUACUACCUCA belongs 0.0532 ± 0.019; to GGAGACCUUACUAUACAUCCUACUACCACA, 0.0038 ± 0.0032. With GGAGACGUUACUAUACUACCUACUACCUCA, the “pre-steady-state target cleavage rate” value came out at 0.00494 ± 0.0024. To GGAGAGGAUACUAUACAACCUACUAUCUCA belongs 0.081 ± 0.036. Under GGAGACGAUACUAUACAAGCUACUAGCUCA stands 0.00375 ± 0.0019; under GGAGUGGAGACUAUACAACCUACUACCUCA, 0.0807 ± 0.031; under GGAGACGAUACUAUACAACGUACUACCUCA, 0.00525 ± 0.0016.

In the case of GGAGAGGUUACUAUACAACCUACAACCUCA, the “pre-steady-state target cleavage rate” value is 0.00313 ± 0.0018. Under GGAGAGGAUACUAUACAUCCAACUACCUCA stands 0.00419 ± 0.0022; under GGAGACCUUACAAUACAACCUACUACCUCA, 0.0117 ± 0.0048; under GGAGUCGUUACUAUACAACCUACUACCUCA, 0.0129 ± 0.0069.

In the case of GGAGACCAUAUAUACAACCUACUACCUCA, the “pre-steady-state target cleavage rate” value came out at 0.00541 ± 0.0043. To “GGAGAGGAUACUAUACAACCUACUACCUCA [g2:g25:cont:t1A]” belongs 0.0912 ± 0.033; to GGAGACCAUACUAUACAACCUACCACCUCA, 0.00474 ± 0.0033; to GGAGAGGAAACUAUUCAACCUACUACCUCA, 0.013 ± 0.0061.

With GGAGAGGAUACUUUACAACCUUCUACCUCA, the “pre-steady-state target cleavage rate” value is 0.0032 ± 0.0028. To GGAGACGAUACUUACAACCUACUACCUCA belongs 0.00671 ± 0.0036.
